The text below walks through data of PubChem BioAssay (EPA / NIEHS).

The nature of assay [1]: BSK_LPS_PGE2: BioMAP Diversity Plus: LPS Assay for Prostaglandin E2 (PGE2) Biomarker Activity (AID 2283082). Particulars: primary human HUVEC with PBMC; actives raise or lower the signal. Put shortly: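 Compounds were added to the LPS co-culture of endothelium and PBMC, and PGE2 was measured by ELISA after 24 h. Responses in either direction were fitted with DMSO as baseline.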

Read-out in assay [2]: Macrophage colony-stimulating factor (MCSF), CSF1 (gene 1435)
The assay can be described thus: BSK_LPS_MCSF: BioMAP Diversity Plus: LPS Assay for Macrophage colony-stimulating factor (MCSF) Biomarker Activity (AID 2283083). The note with it: primary human HUVEC with PBMC; actives raise or lower the signal. The gist of the method:
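HUVEC + PBMC co-culture (human primary), 24 h post-dose; M-CSF by ELISA; gain/loss of signal fitted bidirectionally vs DMSO baseline.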

Read-out in assay [3]: Tissue Factor, F3 (gene 2152)
The assay can be described thus: BSK_LPS_TissueFactor: BioMAP Diversity Plus: LPS Assay for Tissue Factor Biomarker Activity (AID 2283084). The note with it: primary human HUVEC with PBMC; actives raise or lower the signal. The gist of the method: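 HUVEC/PBMC co-culture, LPS-activated; CD142 ELISA read 24 h post-dose; bidirectional curve fit vs DMSO negative control.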

Read-out in assay [4]: Tumor necrosis factor (Homo sapiens) (UniProt P01375)
As to the kind of experiment: BSK_LPS_TNFa: BioMAP Diversity Plus: LPS Assay for Tumour Necrosis Factor alpha (TNFa) Biomarker Activity (AID 2283085).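 On AC50: TNFa protein level quantified by ELISA in the co-culture.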 The note with it: primary human HUVEC with PBMC; actives raise or lower the signal. The gist of the method:
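Cells (umbilical vein endothelium plus peripheral blood mononuclear cells) were dosed with chemical, incubated 24 h, then TNFa was quantified by ELISA; values derive from bidirectional fitting with DMSO as baseline.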

Read-out in assay [5]: Vascular cell adhesion molecule 1 (VCAM1), VCAM1 (gene 7412)
As to the kind of experiment: BSK_LPS_VCAM1: BioMAP Diversity Plus: LPS Assay for Vascular cell adhesion molecule 1 (VCAM1) Biomarker Activity (AID 2283086). Particulars: primary human HUVEC with PBMC; actives raise or lower the signal. The gist of the method: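 Cells are dosed in an LPS-stimulated endothelial/mononuclear co-culture and, after 24 h, VCAM-1 is quantified by ELISA. Activity in either direction is fitted relative to the DMSO negative control.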

Read-out in the next assay: CD38, CD38 (gene 952)
As to the kind of experiment: BSK_SAg_CD38: BioMAP Diversity Plus: SAg Assay for CD38 Biomarker Activity (AID 2283087). Particulars: primary human HUVEC with PBMC; actives raise or lower the signal. The gist of the method:
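CD38 quantified by ELISA (fluorescence) in a superantigen-activated endothelial cell–PBMC co-culture at 24 h post-dose. Activity fitted in both directions relative to DMSO; parallel SRB and Alamar Blue cytotoxicity read-outs.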

Read-out in another assay: CD40, CD40 (gene 958)
The assay can be described thus: BSK_SAg_CD40: BioMAP Diversity Plus: SAg Assay for CD40 Biomarker Activity (AID 2283088). The note with it: primary human HUVEC with PBMC; actives raise or lower the signal. Put shortly:
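HUVEC/PBMC co-culture, 24 h post-dose; CD40 by ELISA, fluorescence intensity; bidirectional fit vs DMSO negative control.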

Read-out in a further assay: CD69, CD69 (gene 969)
The assay can be described thus: BSK_SAg_CD69: BioMAP Diversity Plus: SAg Assay for CD69 Biomarker Activity (AID 2283089).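 On AC50: cell surface CD69 protein quantified by ELISA with fluorescence detection.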 Particulars: primary human HUVEC with PBMC; actives raise or lower the signal. Put shortly:
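Endothelial/PBMC co-culture; chemical added; 24 h incubation; CD69 ELISA with fluorescence detection; bidirectional fit vs DMSO.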

Read-out in assay [6]: Monocyte Chemoattractant Protein-1 (MCP1), CCL2 (gene 6347)
As to the kind of experiment: BSK_SAg_MCP1: BioMAP Diversity Plus: SAg Assay for Monocyte Chemoattractant Protein-1 (MCP1) Biomarker Activity (AID 2283090). The note with it: primary human HUVEC with PBMC; actives raise or lower the signal. The gist of the method: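 Values derive from bidirectional fitting of ELISA-measured MCP1 against DMSO controls. Readings were taken 24 h after dosing human vascular endothelial cells co-cultured with peripheral blood mononuclear cells under superantigen stimulation.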

Read-out in assay [7]: E-selectin (Homo sapiens) (UniProt P16581)
As to the kind of experiment: BSK_SAg_Eselectin: BioMAP Diversity Plus: SAg Assay for Eselectin Biomarker Activity (AID 2283091). Particulars: primary human HUVEC with PBMC; actives raise or lower the signal. Put shortly: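 E-selectin ELISA readout at 24 h post-dosing in human umbilical vein endothelial cell/PBMC co-culture; gain or loss of signal fitted relative to DMSO baseline.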

Read-out in assay [8]: Monokine induced gamma interferon (MIG), CXCL9 (gene 4283)
The assay can be described thus: BSK_SAg_MIG: BioMAP Diversity Plus: SAg Assay for Monokine induced gamma interferon (MIG) Biomarker Activity (AID 2283092). Particulars: primary human HUVEC with PBMC; actives raise or lower the signal. The gist of the method:
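Measures CXCL9 protein by ELISA in a human vascular primary-cell co-culture (umbilical vein endothelium with PBMC) 24 h after chemical addition. Activity is scored up or down from the DMSO control.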

Assay [9] is described as follows: BSK_SAg_PBMCCytotoxicity: PBMC Cytotoxicity Assessment in the BioMAP Diversity Plus: SAg Assay (AID 2283093).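 Further: fitted both ways against DMSO so a hit may be loss or gain of signal.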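 On AC50: PBMC superantigen activated with SEB plus TSST-1 one hour after compound addition.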 Particulars: primary human HUVEC with PBMC. Put shortly:
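PBMC viability by Alamar Blue reduction, fluorescence read at 546/580 nm after 6 h dye exposure. Cells were dosed 1 h before SEB plus TSST-1 activation (20 ng/mL final each), then held 90 h; endothelial/PBMC human co-culture.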

Read-out in assay [10]: Interleukin-8 (IL8), CXCL8 (gene 3576)
As to the kind of experiment: BSK_SAg_IL8: BioMAP Diversity Plus: SAg Assay for Interleukin-8 (IL8) Biomarker Activity (AID 2283094). Particulars: primary human HUVEC with PBMC; actives raise or lower the signal. Put shortly:
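Chemicals were dosed onto a human endothelial–PBMC co-culture, and IL-8 was quantified by ELISA after 24 h. Both increases and decreases were fitted relative to DMSO.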

Assay [11] is described as follows: BSK_SAg_Proliferation: Cell Proliferation Assessment in the BioMAP Diversity Plus: SAg Assay (AID 2283095).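 Further: relative cell number as total protein by SRB absorbance in sub-confluent culture.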 The note with it: primary human HUVEC with PBMC. The gist of the method:
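Absorbance of sulforhodamine B at 560 nm reports total protein in a human vascular endothelial/PBMC co-culture after 96 h chemical exposure. Gain or loss of signal is fitted in both directions against DMSO.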

Assay [12] deals with human CYP1A2, CYP1A2 (gene 1544) (UniProt P05177). The assay can be described thus: NVS_ADME_hCYP1A2: NovaScreen (NVS) CYP450-related Enzyme Activity (ADME) Assay for human CYP1A2 (AID 2283102; active means hit-call score of the fitted dose curve at least 0.9, where 1 is the maximum;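 on AC50: potency for inhibition since loss of fluorescence marks reduced CYP1A2 activity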). The gist of the method:
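Fluorescence-intensity enzyme activity read-out, taken 0.5 h post-dosing, using insect-cell-derived recombinant CYP1A2 and specific fluorescent substrate. Acetonitrile served as negative control/baseline. Single-concentration duplicate screen at 10 uM, then concentration-response follow-up.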

The nature of assay [13]: BSK_SAg_SRB: Viability Assessment in the BioMAP Diversity Plus: SAg Assay (AID 2283096).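 Further: cells read one day after compound addition; hits may be either gain or loss of signal compared with DMSO.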 The note with it: primary human HUVEC with PBMC. Put shortly:
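Compounds were added to a human vascular co-culture of umbilical vein endothelium and PBMC. After 24 h, parallel cultures were fixed with 10% TCA, stained with 0.1% sulforhodamine B and read at 560 nm. Gain or loss of signal was fitted relative to DMSO.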

Assay [14] addresses human CYP1A1, CYP1A1 (gene 1543) (UniProt P04798). The assay can be described thus: NVS_ADME_hCYP1A1: NovaScreen (NVS) CYP450-related Enzyme Activity (ADME) Assay for human CYP1A1 (AID 2283100; active means hit-call score of the fitted dose curve at least 0.9, where 1 is the maximum). The gist of the method:
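Read-out: fluorescence intensity from enzymatic turnover of substrate by recombinant CYP1A1, loss of signal indicating inhibition. Incubation 1 h post-dose. Primary single-point 10 uM in duplicate; actives rerun singly with top concentration 20 uM.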

Assay [15] addresses human CYP2B6, CYP2B6 (gene 1555) (UniProt P20813). The assay can be described thus: NVS_ADME_hCYP2B6: NovaScreen (NVS) CYP450-related Enzyme Activity (ADME) Assay for human CYP2B6 (AID 2283101; active means hit-call score of the fitted dose curve at least 0.9, where 1 is the maximum). Put shortly: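 Recombinant protein, specific fluorescent substrate, read at 1 h post-dosing. Primary: single 10 uM, duplicate; follow-up: concentration series. Activity = signal loss vs acetonitrile baseline, with positive and negative controls on every plate.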

Results filed as inconclusive are left out. Calls of active or inactive are those of the source. How the source made its calls, unless noted: active means hit-call score of the fitted dose curve at least 0.9, where 1 is the maximum; inactive means score below 0.9.

The term AC50 denotes the concentration giving half of the maximal activity seen.

Chain of E-selectin (Homo sapiens) (P16581 whole entry, looked up): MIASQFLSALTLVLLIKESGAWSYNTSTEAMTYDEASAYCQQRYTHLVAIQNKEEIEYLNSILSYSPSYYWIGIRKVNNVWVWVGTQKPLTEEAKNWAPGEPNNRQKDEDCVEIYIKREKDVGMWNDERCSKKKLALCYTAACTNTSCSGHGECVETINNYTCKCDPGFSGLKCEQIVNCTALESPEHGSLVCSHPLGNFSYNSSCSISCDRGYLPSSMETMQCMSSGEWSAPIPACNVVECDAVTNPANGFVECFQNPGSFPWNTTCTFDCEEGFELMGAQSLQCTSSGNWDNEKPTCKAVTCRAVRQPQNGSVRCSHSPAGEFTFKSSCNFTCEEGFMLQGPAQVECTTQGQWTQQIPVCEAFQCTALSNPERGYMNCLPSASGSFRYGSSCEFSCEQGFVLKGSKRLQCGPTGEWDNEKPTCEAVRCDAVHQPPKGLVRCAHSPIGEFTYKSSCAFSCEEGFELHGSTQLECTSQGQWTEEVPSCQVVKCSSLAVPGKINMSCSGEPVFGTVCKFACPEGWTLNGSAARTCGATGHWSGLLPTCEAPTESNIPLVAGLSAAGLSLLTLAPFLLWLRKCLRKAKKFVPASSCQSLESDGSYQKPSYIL
Chain of Tumor necrosis factor (Homo sapiens) (P01375 whole entry, looked up): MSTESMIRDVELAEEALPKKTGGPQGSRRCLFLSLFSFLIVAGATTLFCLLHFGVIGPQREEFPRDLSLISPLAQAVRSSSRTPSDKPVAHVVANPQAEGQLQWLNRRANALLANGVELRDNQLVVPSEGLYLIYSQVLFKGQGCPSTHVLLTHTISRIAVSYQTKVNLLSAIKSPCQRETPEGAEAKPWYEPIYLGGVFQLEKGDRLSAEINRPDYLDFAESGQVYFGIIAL
Chain of human CYP1A2, CYP1A2 (gene 1544) (P05177 whole entry, looked up): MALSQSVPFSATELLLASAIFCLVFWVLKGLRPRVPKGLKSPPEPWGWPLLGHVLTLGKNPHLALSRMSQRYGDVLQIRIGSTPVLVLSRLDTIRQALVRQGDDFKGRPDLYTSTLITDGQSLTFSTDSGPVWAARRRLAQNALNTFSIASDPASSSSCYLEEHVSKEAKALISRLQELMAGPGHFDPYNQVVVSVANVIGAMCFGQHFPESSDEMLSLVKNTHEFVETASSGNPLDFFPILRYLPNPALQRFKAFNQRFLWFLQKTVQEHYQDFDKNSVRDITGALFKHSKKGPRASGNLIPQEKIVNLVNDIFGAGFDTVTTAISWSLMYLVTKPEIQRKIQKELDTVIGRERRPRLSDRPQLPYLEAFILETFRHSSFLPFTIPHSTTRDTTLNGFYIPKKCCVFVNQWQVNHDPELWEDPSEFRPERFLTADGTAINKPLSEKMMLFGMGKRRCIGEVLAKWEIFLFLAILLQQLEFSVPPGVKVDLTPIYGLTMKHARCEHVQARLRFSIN
Chain of human CYP2B6, CYP2B6 (gene 1555) (P20813 whole entry, looked up): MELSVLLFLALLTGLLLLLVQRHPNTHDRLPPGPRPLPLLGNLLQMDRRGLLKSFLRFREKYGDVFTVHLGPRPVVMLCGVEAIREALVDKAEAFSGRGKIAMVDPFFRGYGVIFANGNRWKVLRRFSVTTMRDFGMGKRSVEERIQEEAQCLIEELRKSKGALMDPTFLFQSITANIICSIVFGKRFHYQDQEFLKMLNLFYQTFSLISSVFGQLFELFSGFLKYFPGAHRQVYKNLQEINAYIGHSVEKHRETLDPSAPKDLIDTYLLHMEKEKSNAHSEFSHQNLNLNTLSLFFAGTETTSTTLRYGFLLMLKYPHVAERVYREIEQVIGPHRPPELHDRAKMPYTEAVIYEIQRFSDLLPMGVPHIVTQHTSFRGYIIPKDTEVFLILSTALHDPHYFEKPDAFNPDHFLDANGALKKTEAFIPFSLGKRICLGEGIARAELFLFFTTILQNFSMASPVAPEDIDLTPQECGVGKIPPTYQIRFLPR
Chain of human CYP1A1, CYP1A1 (gene 1543) (P04798 whole entry, looked up): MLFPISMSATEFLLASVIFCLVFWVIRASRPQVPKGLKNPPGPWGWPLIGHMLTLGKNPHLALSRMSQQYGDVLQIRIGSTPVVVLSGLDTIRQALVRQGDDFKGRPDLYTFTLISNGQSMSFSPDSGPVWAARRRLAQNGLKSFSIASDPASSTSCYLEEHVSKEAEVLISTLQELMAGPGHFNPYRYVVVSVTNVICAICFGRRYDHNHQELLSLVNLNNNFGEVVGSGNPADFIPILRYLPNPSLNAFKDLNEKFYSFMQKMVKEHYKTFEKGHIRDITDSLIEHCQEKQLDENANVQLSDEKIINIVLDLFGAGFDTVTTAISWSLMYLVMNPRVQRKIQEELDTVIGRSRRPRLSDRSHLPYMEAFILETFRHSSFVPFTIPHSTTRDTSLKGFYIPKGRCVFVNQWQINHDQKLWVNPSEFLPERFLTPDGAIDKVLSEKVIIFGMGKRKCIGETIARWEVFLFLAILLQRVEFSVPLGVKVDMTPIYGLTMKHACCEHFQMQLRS

With `CCOc1cccc(C2(N3CCN(c4ccccc4)CC3)CCC(C)CC2)c1` (stereo not drawn), the outcome in assay [1] was “inactive”; in assay [2] it was “inactive”; in assay [3], “inactive”; in assay [4], “inactive”; in [5], “inactive”; in the assay with CD38, CD38 (gene 952) it was “inactive”. For the same compound, the outcome in the assay with CD40, CD40 (gene 958) was “inactive”; with CD69, CD69 (gene 969) it was “inactive”; in assay [6], “inactive”; in assay [7] it was “inactive”; in [8], “inactive”; in assay [9], “inactive”. The outcome in assay [10], in assay [11] and in [12] was inactive.
Take `Nc1ccc(Cc2ccc(N)cc2)cc1`: the AC50 in [1] is 8.34 µM (active); in [7], 13.6 µM (active); in [15], 0.719 µM (active). Also, the outcome in assay [2] is “inactive”; in assay [3] it was “inactive”; in assay [4], “inactive”; in assay [5], “inactive”; with CD38, CD38 (gene 952) it was “inactive”; with CD40, CD40 (gene 958) it was “inactive”. In addition, the outcome with CD69, CD69 (gene 969) was “inactive”; in assay [6], “inactive”; in assay [8], “inactive”; in [9] it was “inactive”; in [10], “inactive”; in assay [11], “inactive”. Also, the result in assay [13] and in [14] was inactive.
With `c1ccc2c(c1)-c1cccc3cccc-2c13`, the outcome in assay [1] is “inactive”; in [2], “inactive”; in assay [3], “inactive”; in assay [5], “inactive”; with CD38, CD38 (gene 952), “inactive”; with CD69, CD69 (gene 969), “inactive”. For the same compound, the result in assay [6], in assay [8], in assay [9] and in assay [11] was inactive. Also, the AC50 in assay [4] was 4.36 µM (active); in the assay with CD40, CD40 (gene 958), 31.2 µM (active); in [7], 31.6 µM (active); in assay [10], 32.2 µM (active); in assay [12] it was 7.21 µM (active).
On to `Clc1ccc(C(c2ccc(Cl)cc2)C(Cl)(Cl)Cl)cc1`, for which the result in [1] was inactive. Further, the AC50 was 19.5 µM (active) in assay [2]; 38.7 µM (active) in assay [3]; 24.8 µM (active) in assay [4]; 28.7 µM (active) in [5]; 23.2 µM (active) in the assay with CD40, CD40 (gene 958); 25.5 µM (active) in the assay with CD69, CD69 (gene 969). The AC50 was 30 µM (active) in assay [6]; 38.2 µM (active) in assay [7]; 35.1 µM (active) in assay [8]; 15.5 µM (active) in [9]; 17 µM (active) in [10]; 12.7 µM (active) in assay [11]. Moreover, the AC50 in assay [13] was 21.6 µM (active).
For the compound `COP(=S)(OC)SCN1C(=O)c2ccccc2C1=O`, the outcome in [1] was “inactive”; in assay [2] it was “inactive”; in assay [3], “inactive”; in assay [4] it was “inactive”; in assay [5], “inactive”; with CD38, CD38 (gene 952), “inactive”. The outcome with CD40, CD40 (gene 958) is “inactive”; in the assay with CD69, CD69 (gene 969), “inactive”; in assay [6] it was “inactive”; in assay [7], “inactive”; in assay [8] it was “inactive”; in [9], “inactive”. Also, the outcome in [10] and in assay [11] was inactive. The AC50 is 3.41 µM (active) in [14], 0.766 µM (active) in [15] and 3.71 µM (active) in assay [12].
